We go through 105 compounds from PubChem BioAssay AID686978 (National Center for Advancing Translational Sciences (NCATS), 2013).

Screen size: about 420,000 compounds; about 64,000 (15%) were called active. Another 27% or so got no clear call; they are omitted. Calls follow the shape of the dose curve; as a rule, active = well fitted inhibition curve with a large enough effect; inconclusive = small, poorly fitted or top-dose-only effect; inactive = flat fitted curve, though single readings scatter. These entries were drawn from the full list. Entries that show only a call come without a potency.
Potency is read from the fitted curve at half-maximal effect.

This assay in a line: qHTS for Inhibitors of human tyrosyl-DNA phosphodiesterase 1 (TDP1): qHTS in cells in absence of CPT. Also: nearly all actives have a fitted effect of over 55% in size. The following applies: DT40 Tdp1-/- hTDP1 cells, no CPT, ATP luminescence, 48 h; activity change, negative = growth inhibition: at 46.2 µM (top of the series). In outline:
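Compound effects on proliferation are scored in DT40 Tdp1-/-;hTDP1 cells in the absence of CPT. ATP levels (CellTiter-Glo luminescence) are recorded after a ≥48 hr, 37 °C incubation.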
For `COc1ccc(NC(=O)CN(C)C(=O)CC2CCCCC2)cc1`, the Potency entry was “inactive”.

Regarding `CC(C)c1ccc(NC(=O)C2CCN(c3nc(-c4ccc(C(C)C)cc4)no3)CC2)cc1`, the Potency was 13 µM (active).

Turning to `COC(=O)Nc1ccc(S(=O)(=O)N(C)CC(F)(F)C(F)F)cc1`, the Potency result was “inactive”.

For `COC(=O)Cn1cc(/C=C/[N+](=O)[O-])c2ccccc21`, the Potency is 14.6 µM (active).

Take `CC(Oc1ccc(F)cc1F)C(=O)/C=C/N(C)C` (stereo not given): the Potency result was “inactive”.

As for `CCc1cccc(NC(=O)c2cnc(N3CCOCC3)c3ccccc23)c1`, the Potency is 11.6 µM (active).

As for `O=C(NC(C(=O)NCCN1CCOCC1)C12CC3CC(CC(C3)C1)C2)C1CCCCC1` (stereo not given), the Potency entry is “inactive”.

Consider `Cc1sc2ncnc(N3CCC(C(=O)Nc4ccc(F)cc4Cl)CC3)c2c1C`, for which the Potency was 23.1 µM (active).

With `O=C(CCC1CCCC1)N=C1SC2CS(=O)(=O)CC2N1Cc1ccccc1` (stereo not given), the Potency result was “inactive”.

`Fc1ccc2[nH]c3c(N4CCSCC4)ncnc3c2c1`: the Potency was 9.2 µM (active).

For the compound `Cc1ccc(S(=O)(=O)NC(=O)Nc2nc(-c3ccc(F)c(F)c3)cs2)cc1`, the Potency entry was “inactive”.

As for `Cc1cc(-c2n[nH]c(=S)n2/N=C/c2ccco2)n[nH]1`, the Potency entry was “inactive”.

In the case of `Cc1c(Cl)cccc1NC(=O)CC1SC(=NCC2CCCO2)NC1=O` (stereo not given), the Potency entry is “inactive”.

`CSc1nnc2c(n1)OC(c1ccsc1)N(C(C)=O)c1ccccc1-2` (stereo not given): the Potency entry is “inactive”.

Regarding `CC(=O)c1cnc(SCCN2C(=O)c3ccccc3C2=O)nc1C`, the Potency entry was “inactive”.

In the case of `Fc1ccccc1CCNc1nnnn1-c1ccccc1`, the Potency result is “inactive”.

For `CCOC(=O)C1CCN(C(=O)CC2C(=O)N(Cc3ccccc3)C(C)c3nc4ccccc4n32)CC1` (stereo not given), the Potency result is “inactive”.

Consider `O=C(ON=C1CCN(S(=O)(=O)c2ccccc2)CC1)c1ccc(Cl)cc1`, for which the Potency result was “inactive”.

On to `COCc1cc(=O)n2[nH]c(C)c(-c3ccccc3)c2n1`, for which the Potency result is “inactive”.

Regarding `COC(=O)c1ccc(/C=C2/C(=O)Oc3ccccc32)cc1`, the Potency entry is “inactive”.

As for `N#CC1=C(N)N(c2ccccc2)C2=C(C(=O)CCC2)C1c1ccccc1` (stereo not given), the Potency entry is “inactive”.

Regarding `Cc1ccc(SCCC(=O)OCC(=O)Nc2ncc(Cl)cc2Cl)cc1`, the Potency result was “inactive”.

As to `Cc1oc2c(c1C(=O)N1CCOCC1)C(=O)c1ccccc1C2=O`, the Potency is 2.59 µM (active).

For `CCOC(=O)c1cnc(COc2ccccc2Cl)[nH]c1=O`, the Potency entry is “inactive”.

As to `COc1ccc(NC(=O)CNC(=O)Cn2ccc3ccccc3c2=O)c(OC)c1`, the Potency result is “inactive”.

With `Cc1cccc(C)c1NC(=O)CSc1ccc([N+](=O)[O-])cn1`, the Potency result is “inactive”.

In the case of `COc1cccc(C(CC(=O)NCCN2CCOCC2)NS(=O)(=O)c2ccc(C)cc2)c1OC` (stereo not given), the Potency entry was “inactive”.

On to `FC(F)(F)c1nnc2sc(-c3ccco3)nn12`, for which the Potency entry is “inactive”.

With `CCC(=O)c1c[nH]c(C(=O)NCC2CCCO2)c1` (stereo not given), the Potency result was “inactive”.

`COC(=O)c1[nH]c2ccccc2c1NS(=O)(=O)c1ccc(OC)cc1OC`: the Potency entry was “inactive”.

Take `CCOCCCn1c(NN)nc2ccccc2c1=O`: the Potency result is “inactive”.

As for `O=C(CNS(=O)(=O)c1ccccc1)NCC(=O)OCc1ccccc1F`, the Potency result was “inactive”.

Take `c1ccc2c(c1)C(=NC1CCCCC1)NC2=NC1CCCCC1`: the Potency is 14.6 µM (active).

`CCOC(=O)c1cccc(NC(=O)C(Cc2ccccc2)NS(=O)(=O)c2cccc3nsnc23)c1` (stereo not given): the Potency was 23.1 µM (active).

Take `O=C(Cn1c(-c2ccccn2)nc2ccccc21)NCCN1CCOCC1`: the Potency entry was “inactive”.

On to `CCC(Oc1ccccc1)C(=O)NCc1cccnc1` (stereo not given), for which the Potency entry was “inactive”.

Turning to `CC[C@H](C)[C@@H](C(=O)N1CCNCC1)n1cc([C@@H](N)Cc2ccc(O)cc2)nn1`, the Potency entry was “inactive”.

For `Cc1cc(C)c(C2C3=C(Nc4c2c(C)nn4-c2ccccn2)c2ccccc2C3=O)c(C)c1` (stereo not given), the Potency is 8.2 µM (active).

As for `CN(CCC#N)c1ccc(C=O)cc1`, the Potency result was “inactive”.

Turning to `CC1=C(C(=O)Nc2ccccc2)C(c2cccs2)C(C#N)=C(SCC#N)N1` (stereo not given), the Potency was 7.31 µM (active).

In the case of `CC(C)(C)NC(=O)NC(=O)COC(=O)Cc1c(F)cccc1Cl`, the Potency result was “inactive”.

With `COc1ccccc1N1CCN(C(=O)C(=O)N/N=C/c2ccccc2F)CC1`, the Potency entry is “inactive”.

With `CC(C)CN(C(=O)c1cccc(S(=O)(=O)N2CCCCC2)c1)C1CCS(=O)(=O)C1` (stereo not given), the Potency entry was “inactive”.

As for `O=C(CCc1nnc2ccc(NCc3ccccc3Cl)nn12)NCC1CCN(C2CCCC2)C1` (stereo not given), the Potency entry was “inactive”.

In the case of `O=C(Nc1nnc(C2CC2)s1)C1=NN(C2CCS(=O)(=O)C2)C(=O)CC1` (stereo not given), the Potency entry was “inactive”.

With `CCN(CC(=O)Nc1c(F)cccc1F)C(=O)c1ccc(-c2ccc(C(C)=O)cc2)o1`, the Potency result is “inactive”.

Regarding `CC(=O)NC(NC(=S)Nc1c(C)n(C)n(-c2ccccc2)c1=O)C(Cl)(Cl)Cl` (stereo not given), the Potency result is “inactive”.

As to `C=CCSC1=C(C#N)C(c2cc(Br)c(O)c(OC)c2)CC(=O)N1` (stereo not given), the Potency entry is “inactive”.

As to `O=C(CCCN=C1NS(=O)(=O)c2ccccc21)OCC(=O)c1ccc(F)c(F)c1`, the Potency entry is “inactive”.

On to `CC(C)[C@@H](C(=O)O)N(Cc1cccc(CN([C@H](C(=O)O)C(C)C)S(C)(=O)=O)c1)S(C)(=O)=O`, for which the Potency result was “inactive”.

Consider `COc1ccccc1CNC(=O)COc1ccc(C)nc1[N+](=O)[O-]`, for which the Potency entry was “inactive”.

With `Cc1cc(NC(=O)CCC(=O)N(CC(=O)NCC2CCCO2)c2ccccc2)no1` (stereo not given), the Potency result is “inactive”.

As to `O=C(CCc1ccc(O)cc1)NN=Cc1cc(Br)ccc1O`, the Potency is 5.8 µM (active).

Regarding `C=CCOC(=O)C1=C[C@H](c2ccc(Br)cc2)C[C@H](OCCCCO)O1`, the Potency result is “inactive”.

Regarding `COc1ccc(NC(=S)NCCN2CCC(C)CC2)cc1`, the Potency entry is “inactive”.

Regarding `Cc1ccc(S(=O)(=O)N(CC(=O)Nc2cccc([N+](=O)[O-])c2)Cc2ccc(Cl)cc2)cc1`, the Potency is 25.9 µM (active).

As to `CCN(C(=O)COC(=O)CCOc1cccc(C)c1)c1c(N)n(Cc2ccccc2)c(=O)[nH]c1=O`, the Potency is 18.4 µM (active).

For the compound `COc1cc2ccccc2cc1C(=O)Nc1ccc(S(=O)(=O)Nc2cc(C)on2)cc1`, the Potency entry is “inactive”.

Regarding `Cc1ccc(C(=O)NCCN2CCOCC2)cc1C`, the Potency result was “inactive”.

In the case of `O=[N+]([O-])c1ccc(/C=C/c2ccc3cccnc3c2)cc1`, the Potency is 10 µM (active).

In the case of `COc1ccc(NC(=O)N2CCCC2C(=O)NCc2ccccc2Cl)cc1` (stereo not given), the Potency result was “inactive”.

Take `CCCCCCc1cc2cc(-c3nnc(-c4ccccc4)o3)c(=O)oc2cc1O`: the Potency was 20.6 µM (active).

For `Cc1ccc(C)c(N2CCN(C(=O)Cn3nc(C)c4sc5ccccc5c4c3=O)CC2)c1`, the Potency is 23.1 µM (active).

On to `Cc1nc(N=C(N)N)nc2c(C)cccc12`, for which the Potency was 20.6 µM (active).

`Cc1ccn2c(=O)nc(SCC(=O)NCc3ccc4c(c3)OCO4)nc2c1`: the Potency result was “inactive”.

On to `Cc1nc2ccccn2c1C(=O)NN=C1CCN(C)CC1`, for which the Potency result is “inactive”.

Consider `CN(C(=O)C1CCOC1)c1nnc(-c2cccnc2)s1` (stereo not given), for which the Potency result was “inactive”.

Regarding `CNCC(O)CN1CCN(c2ccccc2OC)CC1` (stereo not given), the Potency entry is “inactive”.

Turning to `O=C(CCN1C(=O)c2ccccc2C1=O)Nc1cccc(F)c1`, the Potency entry was “inactive”.

On to `Cc1ccc(S(=O)(=O)/N=C(/Nc2ccccn2)c2ccc(Cl)cc2)cc1`, for which the Potency result was “inactive”.

`COc1ccc(/C=C/c2c(-c3cccc(C)c3)oc3ccc(-c4ccc5c(c4)OCO5)cc23)cc1`: the Potency entry is “inactive”.

Regarding `Cc1nc2cc(NC(=O)NCc3ccccc3)ccc2o1`, the Potency entry is “inactive”.

As to `CCCCN(C(=O)COc1ccc(NC(C)=O)cc1)C1CCS(=O)(=O)C1` (stereo not given), the Potency entry is “inactive”.

With `Cn1c(SCC(=O)c2cccs2)nnc1-c1ccco1`, the Potency entry was “inactive”.

Take `COc1ccc(C2=NOC3(CC(=O)N(c4ccc(Cl)cc4)C3=O)C2)c(OC)c1` (stereo not given): the Potency entry was “inactive”.

As for `CCc1cc(=O)oc2c(C)c(OCC(=O)N3CC[C@@]4(O)CCCC[C@H]4C3)ccc12`, the Potency result was “inactive”.

Consider `CC1CC(C)(C)n2c(O)c(N=NC(N)=S)c3cccc1c32` (stereo not given), for which the Potency result was “inactive”.

`Cc1ccnc(N2CCCC(C(=O)Nc3cc(F)ccc3C)C2)n1` (stereo not given): the Potency result was “inactive”.

For `CCn1c(C)nc2cc(C(=O)NNS(=O)(=O)c3ccc(C)cc3C)ccc21`, the Potency entry was “inactive”.

In the case of `CCCc1cc(-c2n[nH]c(=S)n2Cc2ccccc2)cs1`, the Potency is 29.1 µM (active).

Turning to `CC(OC(=O)c1c(F)cccc1F)C(=O)NCCC1=CCCCC1` (stereo not given), the Potency entry is “inactive”.

Turning to `CC(=O)Nc1ccc(NC(=O)CC2CCCC2)cc1`, the Potency result is “inactive”.

For `O=C(Nc1nnc(-c2ccc(Cl)cc2)o1)c1ccccc1Br`, the Potency is 18.4 µM (active).

Regarding `CCOC(=O)c1ccc(NC(=O)Cn2nnc(-c3ccc(C)cc3)n2)cc1`, the Potency result is “inactive”.

Regarding `COC(=O)c1ccccc1NC(=O)c1cc(-c2ccccc2O)no1`, the Potency result is “inactive”.

As for `Nc1nc(SCC(=O)N2CCN(S(=O)(=O)c3ccc(Cl)cc3)CC2)n[nH]1`, the Potency result is “inactive”.

With `O=C(COc1ncnc2ccccc12)NC(=O)NCc1ccccc1`, the Potency result is “inactive”.

Consider `Cn1c(-c2ccco2)nc2cc3ccccc3cc21`, for which the Potency is 20.6 µM (active).

On to `Nc1ccn(C2CC(O)C(CO)O2)c(=O)n1` (stereo not given), for which the Potency entry was “inactive”.

Take `CCc1cccc2c3c([nH]c12)C(CC)(CC(=O)O)OCC3` (stereo not given): the Potency entry was “inactive”.

As to `O=C(CSc1ncnc2sccc12)NC1CCS(=O)(=O)C1` (stereo not given), the Potency entry was “inactive”.

`CCC(Cc1ccccc1)NC(=O)C1CCCCC1` (stereo not given): the Potency entry is “inactive”.

Regarding `CCOC(=O)c1ccc(NC(=O)CC2C(=O)N(c3cccc(OC)c3)C(=O)N2C2CCCCC2)cc1` (stereo not given), the Potency was 20.6 µM (active).

In the case of `CN1CCn2cnc(C(=O)NCC(=O)OC(C)(C)C)c2C1=O`, the Potency entry was “inactive”.

In the case of `Cc1ccc(C(=O)C(=S)N2CCOCC2)cc1`, the Potency result is “inactive”.

As to `Cc1ccc(CN(C(=O)COc2ccc(Cl)cc2C)C2CCS(=O)(=O)C2)o1` (stereo not given), the Potency was 23.1 µM (active).

As to `CCN(CC)c1ccc2c(Nc3ccccc3)c(C=O)c(=O)oc2c1`, the Potency result was “inactive”.

In the case of `O=C(Nc1ccn(Cc2ccccc2)n1)c1n[nH]c([N+](=O)[O-])c1Cl`, the Potency result is “inactive”.

For `Cc1cc(Cl)ccc1N1C(=O)CC(SCCC(=O)O)C1=O` (stereo not given), the Potency result is “inactive”.

In the case of `O=C1[C@@H]2C(Cc3ccc(O)cc3)NC3(C(=O)Nc4ccc(F)cc43)[C@@H]2C(=O)N1c1ccc(F)cc1` (stereo not given in full), the Potency entry is “inactive”.

With `CC(O)CN(Cc1ccc(Cl)cc1)CC(C)O` (stereo not given), the Potency entry was “inactive”.

Take `Cc1[nH]n(C(N)=S)c(=O)c1N=Nc1ccc(Cl)cc1Cl`: the Potency result is “inactive”.

As to `Cc1cccc(NC(=O)c2nnn(-c3cccc(C(F)(F)F)c3)c2N)c1`, the Potency entry was “inactive”.

Consider `O=C(O)c1cc(S(=O)(=O)N(Cc2ccccc2)c2ccccc2)ccc1Cl`, for which the Potency entry is “inactive”.

As to `CSc1sc(C(=O)NNC(=O)c2ccc(Cl)cc2)c2c1C=CCC2`, the Potency entry is “inactive”.
